ASM inhibitor = blocks human secretory acid sphingomyelinase. placental ASM, HMU-PC fluorogenic substrate, 60 min. hit rate 0.006% among 340,000. Potency, µM (doses to about 57.5 µM), for inactives: at the highest dose activity change, negative = inhibition, hits mostly inhibitors. P17405; active = well fitted inhibition curve with a large enough effect; inconclusive = small, poorly fitted or top-dose-only effect; inactive = no such curve, though single readings can be large or run the other way; also: potency is read from the fitted curve at half-maximal effect
Target sequence (P17405 47-631 limits assumed): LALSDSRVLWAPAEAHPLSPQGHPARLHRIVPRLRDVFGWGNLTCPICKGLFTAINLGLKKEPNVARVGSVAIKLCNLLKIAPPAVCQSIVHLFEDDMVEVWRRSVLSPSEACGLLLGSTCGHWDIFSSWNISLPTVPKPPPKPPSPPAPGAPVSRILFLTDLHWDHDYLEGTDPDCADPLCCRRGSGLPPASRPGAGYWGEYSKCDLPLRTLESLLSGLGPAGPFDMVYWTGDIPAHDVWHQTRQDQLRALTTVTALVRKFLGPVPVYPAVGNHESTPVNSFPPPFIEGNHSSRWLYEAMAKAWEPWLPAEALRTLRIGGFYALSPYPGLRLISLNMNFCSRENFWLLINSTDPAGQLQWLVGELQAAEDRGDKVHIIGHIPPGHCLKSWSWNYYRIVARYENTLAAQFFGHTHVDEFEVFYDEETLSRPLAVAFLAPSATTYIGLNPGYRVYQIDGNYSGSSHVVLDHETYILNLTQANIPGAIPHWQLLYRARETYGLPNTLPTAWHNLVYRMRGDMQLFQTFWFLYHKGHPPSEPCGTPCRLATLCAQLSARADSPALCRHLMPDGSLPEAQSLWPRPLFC
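qHTS format. ASM enzyme prepared from human placenta hydrolyses the fluorogenic substrate HMU-PC0 (9 uM final) over 60 min at 37 °C after a 10 min compound preincubation.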
Six1-Eya2 inh = blocks human Six1 binding to Eya2; activity change, % (test concentration not listed); hit rate 0.56% among 360,000; AID 651725; Q15475+O00167; AlphaScreen GST-Six1/His-Eya2 binding, biochemical; active compounds read low; also: % is scaled to controls: 0 for no effect and ±100 for the full control effect
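AlphaScreen luminescence read after one hour at 37 °C in darkness. Pin-transferred compounds met GST-Six1 and His-Eya2 protein (5X stock 250 nM/500 nM) plus glutathione donor and Ni-chelate acceptor beads (5X, 50 ug/mL).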
BCR signal inh = chronic active BCR signaling inhibition; ABC-DLBCL IkBa-CBG/CBR reporter, luminescence ratio, 4 h; Potency, µM (top dose mostly 46.1 µM), for inactives: top-dose activity change, negative = inhibition, hits mostly inhibitors; hit rate 0.05% among 340,000; active = well fitted inhibition curve with a large enough effect in the signal ratio, with a control signal flat, not every such curve was filed as active; inconclusive = small, poorly fitted or top-dose-only effect, or effect the other way, or a change in a side signal; the % refers to the signal ratio;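 also: potency is read from the fitted curve at half-maximal effect; plate controls were basal doxycycline-induced cells for no effect and cells given 10 µM MG132 for full effect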
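TMD8 ABC-DLBCL cells carrying doxycycline-inducible green luciferase fused to IkappaBalpha plus unfused red luciferase were exposed to compounds (up to 46 uM) for 4 hrs at 37C. Activity came from the overlap-corrected green/red luminescence ratio.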
TSHR antag = blocks TSH signaling through the human TSH receptor | P16473 | TSHR-expressing cells, TSH-stimulated cAMP HTRF, 2 h; active compounds read low | activity change, negative = inhibition, % at 11.5 µM | hit rate 0.2% among 330,000 | AID 504810;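 active = activity change below a set negative limit, meaning inhibition stronger than a set level, cut at about -70% in these data; inconclusive = activity change between two set negative limits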; also: % is scaled to controls: 0 for no effect and ±100 for the full control effect
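Freshly harvested TSHR cells receive pin-tooled compound, then EC80 TSH at 4nM final. After 2 hours at 37 deg C, antibody in lysis buffer and cAMP-d2 are added; 30 minutes at ambient temperature precede the HTRF read.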
CtBP-E1A blk = inhibitors of CtBP/E1A interaction; AlphaScreen GST-E1A/His-CtBP binding, 1536-well; active compounds read low; activity change, % (no concentration beside the values); hit rate 0.49% among 340,000; also: % is scaled to controls: 0 for no effect and ±100 for the full control effect
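Homogeneous bead-based format: GST-tagged E1A captured on glutathione donor beads, His-tagged CtBP on nickel acceptor beads; compounds precede bead addition by 2 h at 37 °C.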
Numbers without * were called inactive; i = inactive; u = inconclusive; x = no result shown. Hits are enriched below; roughly 0.85% of the tested compounds scored in any of these assays. Rule as the data show it, unless noted: active = activity change below about -65%; inconclusive = mostly about -30% to -63%; inactive = weaker than that.

SMILES | ASM inhibitor | Six1-Eya2 inh | BCR signal inh | TSHR antag | CtBP-E1A blk
Cc1ccccc1C(=O)/C(C#N)=N/Nc1c(C)n(C)n(-c2ccccc2)c1=O | -6% | -68* | -13% | -15 | -70*
CCCSc1nsc(NC(=O)Nc2ccc(F)cc2F)n1 | -17% | -3 | u | -119* | x
CN1CCN(C(c2cccnc2)c2ccc3cccnc3c2O)CC1 (stereo not drawn) | 1% | -90* | 4% | -14 | -81*
CCN(CC)c1ccc2nc3ccc(N)cc3[n+](-c3ccccc3)c2c1 | -17% | -78* | u | -40 | -84*
CC1=CC(C)(C)N(S(=O)(=O)c2ccc(C)cc2)c2ccccc21 | -3% | 3 | 23µM* | -15 | 4
COc1ccc(CCn2c(=N)c(C(=O)NCc3ccco3)cc3c(=O)n4ccccc4nc32)cc1OC | 92% | -74* | x | x | x
Cc1c(C(=O)Nc2cccc(C(F)(F)F)c2)oc2ccc(S(=O)(=O)N3CCC4(CC3)OCCO4)cc12 | x | x | -2% | x | x
c1ccc(-c2nc(N3CCOCC3)c3ccccc3n2)nc1 | 2% | u | u | -1 | u
COc1ccc2sc(N(Cc3cccnc3)C(=O)c3cccs3)nc2c1 | x | x | -28% | x | x
CCN(CCCNC(=O)CN1N=C(c2ccc(OC)cc2)CCC1=O)c1cccc(C)c1 | x | x | -29% | x | x
C=CCSc1nnc(-c2cc3c(-c4ccccc4)nn(C)c3s2)n1C | -14% | -75* | u | -15 | -76*
CCOc1cc(Br)cc(/C=N/NC(=O)c2cccnc2)c1O | -4% | -67* | -10% | 3 | -92*
COc1cc(/C=N/Nc2nn3cnnc3c3ccccc23)ccc1O | -9% | -89* | u | -19 | -89*
Cc1cccc(NC(=O)CCC(=O)N/N=C/c2ccc(O)cc2O)c1 | 63% | u | u | -2 | -84*
COc1ccc(CCC(=O)NCc2ccc3c(c2)CCN3C(=O)c2ccc(Cl)cc2)cc1 | x | x | 0% | x | x
CC1(C)S[C@@H]2[C@H](NC(=O)Cc3ccccc3)C(=O)N2[C@H]1C(=O)O | -1% | 0 | -1% | 33 | 9
Oc1ccc(CN2CCC(Cc3ccccc3)CC2)c2cccnc12 | 1% | -73* | -22% | 7 | u
COc1ccccc1C(=O)COC(=O)/C=C/c1ccccc1 | 3% | 25 | u | -93* | 8
Cc1ccc(C2=C(O)C(=O)C(c3ccc(C)cc3)=C(O)C2=O)cc1 | 9% | -4 | x | x | 1
Cc1cc(NC(=O)CSc2nnc(-c3ccco3)o2)no1 | 1% | -74* | x | x | -90*
COc1cc2c(cc1[N+](=O)[O-])-c1ccc([N+](=O)[O-])cc1C2=NNC(N)=S | x | -73* | x | x | u
CCn1c(=O)cc(SCC(=O)N2CCN(c3ccccn3)CC2)c2ccccc21 | 2% | 2 | 16µM* | 3 | 10
Cc1cc(C)n(-c2nc(C)c(C)c(=O)n2CC(=O)Nc2cccc([N+](=O)[O-])c2)n1 | x | x | 7% | x | x
COc1ccc(C(N)c2csc(Nc3ccc(C(=O)NCCCO)cn3)n2)cc1 (stereo not drawn) | x | -76* | x | x | -79*
Cc1ccc(N2CC(NC(=O)c3cc4ccccc4o3)CC2=O)cc1 (stereo not drawn) | x | x | -12% | x | x
SMILES | ASM inhibitor | Six1-Eya2 inh | BCR signal inh | TSHR antag | CtBP-E1A blk
Oc1ccccc1N1CCN(c2ccc3ccccc3n2)CC1 | 13% | 2 | 0% | -77* | 0
Oc1ccc(Cl)c2cccnc12 | 3% | -91* | x | x | -95*
CC1(c2ccccc2)NC(=O)N(CC(=O)Nc2ccccc2N2CCCCC2)C1=O (stereo not drawn) | -2% | 3 | 4% | -10 | 0
O=c1c2c(-c3ccccc3)csc2nc2c3ccccc3c(NCCN3CCOCC3)nn12 | i | -82* | u | -2 | -88*
Cc1cc(N=NC(=O)c2ccccc2O)c2ccccc2c1O | u | u | u | -72* | u
NC(c1csc(Nc2ncccn2)n1)c1ccccc1Cl (stereo not drawn) | x | -68* | x | x | -66*
CC1=CC(=O)C(C(C)C)=C/C1=N/OS(=O)(=O)c1ccccc1 | -10% | u | u | -98* | x
Cc1ccc(C(=O)N/N=C/c2cccc(OC(=O)/C=C/c3ccco3)c2)cn1 | -4% | -10 | u | -7 | x
CC1=C(O)C(=O)C(C2=C(O)C(=O)C(C)=C(O)C2=O)=C(O)C1=O | 2% | -92* | x | x | -85*
CC(=O)Nc1ccc(Oc2cc(C#N)c(C#N)cc2N2CCCCCC2)cc1 | -13% | -4 | -5% | -9 | 3
COc1cc2c(cc1OC)-c1cc(NC3CCCCC3)nc(=O)n1CC2 | 16% | -65* | u | 7 | -66*
COc1cccc(C(=O)N(Cc2cccnc2)c2nc3c(OC)ccc(C)c3s2)c1OC | x | x | -37% | x | x
COC(=O)CSc1nc(C)c(C(C)=O)cc1C#N | -3% | -2 | u | 1 | -13
COc1cccc(CNC(=O)c2ccc3nc(-c4ccc(F)cc4)c(-c4ccc(F)cc4)nc3c2)c1 | x | x | 10% | x | x
Cc1nc2ccc(NC(=O)c3ccc(Cl)c([N+](=O)[O-])c3)cc2s1 | -1% | 23 | 20% | -6 | 18
O=CN/N=C/c1c(O)ccc2ccccc12 | 26% | -91* | u | -4 | x
CC(=O)c1ccc2c(c1)C1C=CCC1C(C(=O)O)N2 (stereo not drawn) | -28% | -68* | -5% | 36 | u
O=C(/C=C/c1cccs1)NC(=S)NNC(=O)c1ccccc1O | 0% | -76* | u | -34 | -94*
CC1(C)SC2C(C(=O)O)N=C(Cc3ccccc3)N2C1C(=O)O (stereo not drawn) | 0% | -81* | x | x | -84*
CCOc1cc(/C=N/Nc2cc(C)nc(-n3nc(C)cc3C)n2)ccc1O | 16% | -20 | u | -3 | u
COC(=O)c1sc2c(c1C)c(=O)n(-c1ccccc1)c(=O)n2CC(=O)Nc1cccc(C)c1 | x | x | -3% | x | x
N#CC(c1ccccc1)c1ccc2c(C(F)(F)F)cc(C(F)(F)F)nc2n1 (stereo not drawn) | -12% | -75* | 18% | 1 | -66*
Cn1ccnc1SCC(=O)c1ccc(O)cc1 | 0% | -9 | -3% | -6 | -1
Cc1cc(/C=N/NC(=O)C(=O)NCc2ccccn2)c(C)n1-c1cccc(Br)c1 | -4% | -14 | 2% | 1 | -12
Cc1cc(NC(=O)CSc2nnc(CNC(=O)c3ccc(C(C)(C)C)cc3)o2)no1 | 1% | -76* | 2% | 4 | u
COc1cc(OC)nc(Nc2nc(C(N)c3ccccc3Cl)cs2)n1 (stereo not drawn) | x | -29 | x | x | -30

From PubChem
